Where a chain is given by its changes, count along the chain named. Over roughly 24,000 sequences, “enrichment r” has its median near 0.99; the highest 2% begin near 3.7. What follows is part of a selection rich in the highest values, with near analogues and random picks from the rest.

To fix the notation:
T1: UNK ZnF1-3 (human, UniProt Q9C0B0 31-174)
T1 sequence: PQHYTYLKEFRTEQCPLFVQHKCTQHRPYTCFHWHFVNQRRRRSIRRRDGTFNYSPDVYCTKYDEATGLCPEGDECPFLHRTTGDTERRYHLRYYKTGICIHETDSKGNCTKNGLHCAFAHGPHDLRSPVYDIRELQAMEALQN

B1: 33187691_33187811_5116_3pUTR_ENSG00000170275_ENST00000320954|human|control|control (ssRNA)
RNA: GGGAGUUCUACAGUCCGACGAUCGCCUGCAGAACCAAACAGCAACCACUGAGCUCCAUGCUGAUGGGUCAAAGGACAAGCAAGGCAUCUUAGAGCAGGCCUGGAAGCUCCCACAAAGCUUACAAAUGUGUUUGUUUUUUCGAACAACAGAGGAUUGAGCAUCA
B2: chr6:38652254:38652255:-_ENSG00000124767_ENST00000373365|hu_hu|hu_hu_hu_mus_False|18_18 (ssRNA)
RNA: GGGAGUUCUACAGUCCGACGAUCCGAGAACUUCAUAGCAGGGAAGUCAAGCUUCUGCAGGAGGGUCAGUCCAAGAACCCUCGUAUAAAAAUCCAGGGACUUCUUAGGAUCCUUAAUUCGUAGCAUGGUUUGCUGCAGUAGAAACAACAGAGGAUUGAGCAUCA
B3: chr2:43450610:43450611:-_ENSG00000152518_ENST00000282388|hu_hu|motif|central (ssRNA)
RNA: GGGAGUUCUACAGUCCGACGAUCAGUUAAAUAGUUUUCAUAUUGAGUUGUGGUGCAGUGGUGCGAAUCAACUCAAAACAGCGGAAAAUUCAGCAGUUAUUCUCCAACAAUUACAAAGUAAGCUCUGCGCAAGGCUUCCAGAGGCAACAGAGGAUUGAGCAUCA
B4: chr17:36096658:36096659:-_ENSMUSG00000038762_ENSMUST00000043757|mus_mus|FALSE|FALSE (ssRNA)
RNA: GGGAGUUCUACAGUCCGACGAUCCUGCUUCUCGUACUGCUUUAGCAGCUCUUUCUGCUUCUGCUGGUACAUCUUCUUGAAGGUCAUGUAAUUGCCCCUGUAGUAAUGGAGCCGCUGGGUGUCCAGGUGGAUGAUAUCAGUGCACAACAGAGGAUUGAGCAUCA
B5: chrX:71549400:71549401:+_ENSMUSG00000019087_ENSMUST00000019231|mus_hu|mus_mus_mus_hu_False|28_98 (ssRNA)
RNA: GGGAGUUCUACAGUCCGACGAUCGCAGUAGGAAGAGCAAACCUUUCCAGUCCAGUGCGCUGCAGGGUGGGAAAGCAACAACACGGACACCGUCCCACCCUCAACCCUCUCAGGUGUACAGGGUCACACAAUCUGGGUCAAAGACAACAGAGGAUUGAGCAUCA
B6: chr13:100193180:100193181:-_ENSMUSG00000052727_ENSMUST00000064762|mus_mus|FALSE|FALSE (ssRNA)
RNA: GGGAGUUCUACAGUCCGACGAUCAUAAUAUAAAGGCUAAAUAAAUUUAAGUUGGAAAACUGGAAGAUAACUCCAUCUUCUAUGAAAGAAAAGUCAACCAGAGGUCUGGAUUUGGCAAGAAGGCUAGAAAUUGUUUCUCUUCACCAACAGAGGAUUGAGCAUCA
B7: chr17:65337090:65337091:-_ENSG00000197170_ENST00000584008|hu_hu|FALSE|FALSE (ssRNA)
RNA: GGGAGUUCUACAGUCCGACGAUCACCAGUCAUUUAAUAAAUUAUUUGGAUCCUUGGGUCUCUGGAAGUUGAUAAUUCCUGCUAAUCUGUCUACUUUAGCAAAGAUGGUCUUGUUAACUACUAGAUUUGAGAGAAAGGCUUCGGCAACAGAGGAUUGAGCAUCA
B8: chr1:182797045:182797046:+_ENSMUSG00000038806_ENSMUST00000038091|mus_hu|FALSE|FALSE (ssRNA)
RNA: GGGAGUUCUACAGUCCGACGAUCAGACUCAAGCUAAAUAGAAGAAAGAAAAUAACAGAAAUUAAUUAUAUAAACAAUUGAGAAAAAUAAAACCAAAGGUUGGUUCUUUAAAAGUUAUAUCGUCGGCCAGGCACGGUGGCUCACCAACAGAGGAUUGAGCAUCA
B9: chr13:100193180:100193181:-_ENSMUSG00000052727_ENSMUST00000064762|mus_mus|motif|central (ssRNA)
RNA: B6 RNA with U80G, A81G
B10: chr4:11091628:11091629:+_ENSMUSG00000028211_ENSMUST00000029865|mus_mus|motif|central (ssRNA)
RNA: GGGAGUUCUACAGUCCGACGAUCUUCUUUCUCACUGAAUUCUGGUUCUUGGCUGGAAGAAGUAGUGACUUCGCCGGCAAACAUUUUAUUCAGUCUCUGAAACAUUGUUAAGGCAAGAUUGAGAUUUUGGCUAGAUAUCUUUAUCAACAGAGGAUUGAGCAUCA
B11: 134340332_134340452_1702_CDS_ENSG00000130723_ENST00000357304|human|control|control (ssRNA)
RNA: GGGAGUUCUACAGUCCGACGAUCAGGGCCGUUUUCCUGGGGAGAUGCCUUCUCAGCACUUGGAGACCAGGGCACUUCCUUCUCUGCCUGCUUCCGGGCCUCACCUGCCUUUCGUGCCUGCUUACACUUCUGGUCCAGCUGCUUCAACAGAGGAUUGAGCAUCA
B12: 79156280_79159801_5654_CDS_ENSMUSG00000039414_ENSMUST00000097281|mouse|control|control (ssRNA)
RNA: GGGAGUUCUACAGUCCGACGAUCACUGCUGGCAGACCACAGGAAGAGCGCAAUGGCUGUGAGUGUGCUCACUUCGUCAGGUGCGGGCAUACAGUCAUCUGGUUGAGAAUAUUCCAGGAUGCAGGCAAGGGUGCUCCGGAUUAGCAACAGAGGAUUGAGCAUCA
B13: chr10:40656395:40656396:+_ENSMUSG00000019831_ENSMUST00000105509|mus_mus|FALSE|FALSE (ssRNA)
RNA: GGGAGUUCUACAGUCCGACGAUCUUGUGAUGGAGGAGAUGGAGGCAUUAAUGGAGCAUGGGGACCCGGGGCAGUAGAUGGUGCUGGAUGGAGCCCAGAGGGAGGAUGAGCAAGAGCUGCAACUGCGACAGGAGAUGAUGGCCGCAACAGAGGAUUGAGCAUCA
B14: chr4:144460044:144460045:+_ENSG00000153147_ENST00000283131|hu_mus|hu_hu_hu_mus_False|8_68 (ssRNA)
RNA: GGGAGUUCUACAGUCCGACGAUCACGGUCCAUAGCCUGAAGAUCAACUUGCGGAUUCCAAUCUGAGUCAUACAAAAUGACUACAUCAGCAGUUGCAAGAUUGAUGCCCAGACCACCAGCACGUGUGCUUAACAUGAAUACAAACAACAGAGGAUUGAGCAUCA
B15: chr22:19452774:19452775:-_ENSG00000070010_ENST00000399523|hu_hu|hu_hu_hu_mus_False|58_88 (ssRNA)
RNA: GGGAGUUCUACAGUCCGACGAUCCUUCUCAUUGUAGUUGAUAGCAAUCACAUCCCCAGUCGUCAGACAGGCGAAGUUCCUAAGUGCAUUUUCUAAUACCGCUUUAGGGUUGGUAAUAUCCAGGAAGUCUGGGCUCUGAGGCUGCAACAGAGGAUUGAGCAUCA
B16: 91655523_91655643_1000_CDS_ENSMUSG00000022961_ENSMUST00000114036|mouse|control|control (ssRNA)
RNA: GGGAGUUCUACAGUCCGACGAUCCUCCGAUGGUGCUUCUACAGGCUGCUCUGGCAAUCUUUGCACGUCAGUUGUAGAUGACUCUGGAAAAUCCAUUGUUGAUGGGCUUGGUUCAGGGUGCACCUCAGUAGGUGUCUCUGACACCAACAGAGGAUUGAGCAUCA
B17: chr16:2011185:2011186:+_ENSG00000140990_ENST00000268668|hu_hu|motif|central (ssRNA)
RNA: GGGAGUUCUACAGUCCGACGAUCCACGCGGCGGUACUGCCGGUGGUAGUAGUAAUACCUGUUCUUUGCGUGCUGCCGCUCGGUAAAUUCUCUCACGAGGGUCACGGGUCGGUCCACGAUGAGGUCGAACGCUUUCAUCAUGUACAACAGAGGAUUGAGCAUCA
B18: chr10:75542919:75542920:+_ENSG00000172586_ENST00000372833|hu_mus|FALSE|FALSE (ssRNA)
RNA: GGGAGUUCUACAGUCCGACGAUCUGAGAGUUCAUUGAAAAUAUUUCUCCAUUUUCAGAUGAGAUGAGAUUUGUUGGGAAAUCUCUGUAACAACUUGGUCAUCUUGUGGGGAGAUAAACUCUCGGACUGUCCCAGAGACUCCUGCAACAGAGGAUUGAGCAUCA
B19: chr15:85967975:85967976:+_ENSMUSG00000035900_ENSMUST00000088931|mus_mus|FALSE|FALSE (ssRNA)
RNA: GGGAGUUCUACAGUCCGACGAUCACAGAGCAUUUUAGGUUUAUUAAAUAAAAAUUAUAAUUUAUACAAGACUUUGUAUCUAAACAAGGUUUUCUUUUUUUAAAAAAAAAAGUGACAGAGGAUUUUUUUUCCUAUCAGUUCUUUCAACAGAGGAUUGAGCAUCA
B20: chr15:85967975:85967976:+_ENSMUSG00000035900_ENSMUST00000088931|mus_mus|motif|central (ssRNA)
RNA: B19 RNA with U80G, A81G
B21: chr5:162868235:162868236:+_ENSG00000113328_ENST00000340828|hu_hu|motif|central (ssRNA)
RNA: GGGAGUUCUACAGUCCGACGAUCCCAACACACCUUCUCCAAUACAAUCUUUUCCAUUCUCAUCAAGUCUGAAACCGUAAACCGGUAUUGACUUAUUCGGAUCAAGUCAGUUGCCAAUGGGACAUUCCUUUCCUCUUCUAUUGACAACAGAGGAUUGAGCAUCA
B22: chr9:14812383:14812384:-_ENSMUSG00000031934_ENSMUST00000164273|mus_mus|mus_mus_mus_hu_True|28_108 (ssRNA)
RNA: GGGAGUUCUACAGUCCGACGAUCAUAGCUCAAGUAGAUACACGCUAACAGUAUAAUGAUGAGUGUCAGCAGGCGGCAGCUAAUGUACUUGAUGAUUAAAUUAUUAGAGUUCUUUUUUGUCUUCAAGUACUGCUCCACAAUUGGCAACAGAGGAUUGAGCAUCA

For the test, the target named is T1, UNK ZnF1-3. The test can be described thus: nsRBNS (natural sequence RNA bind-n-seq); RBNS binding buffer (assumed for nsRBNS): 25 mM Tris pH 7.5, 150 mM KCl, 3 mM MgCl2, 0.01% Triton X-100, 500 ug/ml BSA, 20 U/ml SUPERase-In, 4 C; UNK is unkempt and MSI1 is Musashi-1; names of the RNAs are library labels; protein concentration not given here; high values mean tight binding.
B1 gave a binding signal of 1.65 enrichment R. To B2 belongs 0.56 enrichment R; to B3, 1.75 enrichment R. The figure for B4 is 0.639 enrichment R; for B5 it is 0.931 enrichment R; for B6 it is 3.86 enrichment R. Take B7: the binding signal turned out to be 1.44 enrichment R.

Consider B8, for which the binding signal was found to be 14.2 enrichment R.

On to B9, for which the binding signal worked out at 6.8 enrichment R.

B10 displayed a binding signal of 0.789 enrichment R. To B11 belongs 0.675 enrichment R; to B12, 1.35 enrichment R; to B13, 3.38 enrichment R. The molecule B14 yielded a binding signal of 0.925 enrichment R. The figure for B15 is 0.785 enrichment R; for B16 it is 0.484 enrichment R; for B17 it is 0.392 enrichment R. The figure for B18 is 0.344 enrichment R; for B19 it is 4.57 enrichment R. In turn, B20 had a binding signal of 7.03 enrichment R. The figure for B21 is 0.785 enrichment R. The figure for B22 is 1.06 enrichment R.

These data come from PMC12136788.
